EWS-Fli block – EWS/Fli-driven NR0B1 reporter inhibitors, primary screen, A673 cells, NR0B1 luciferase, luminescence, MLPCN library; viability-normalised; inhibition, % at 12.6 µM; 0.67% of 350,000 active; AID 651661, 2012;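 active = mean inhibition of at least 50% after viability correction, with every replicate also passing that limit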;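 note: firefly luciferase signal divided by Alamar Blue viability fluorescence both relative to DMSO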
LGR2 inh – inhibitors of bursicon-induced LGR2 CRE-luciferase signal, primary screen, cell-based, HEK293, CRE-luciferase reporter, bursicon stimulation. inhibition, % at 9.99 µM. bursicon-stimulated, 4 h. Drosophila bursicon receptor LGR2 (rickets). 0.35% of 380,000 active. AID 720647, 2013;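 active = drop in luminescence signal, shown as inhibition above about 50% in the replicate tests, limit read from the data, passing the limit was not always enough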;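 note: agonist challenge used bursicon conditioned medium at about half maximal strength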
CFTR F508del cor – F508del CFTR correction, initial screen, CFBE line, single point; CFBE cells, YFP halide quenching; stimulated with forskolin plus potentiator P3; % fluorescence drop versus neutral controls; activity (quench increase), % at 7.58 µM; 0.36% of 350,000 active; AID 720511, 2013;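 active = mean added fluorescence quench of at least 8% versus neutral control, with both replicates also reaching 8%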;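 note: cells transiently co-express mutant CFTR-F508del with the halide-sensitive YFP; corrector assay measuring rescue of mutant channel to the surface after 24 h compound exposure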
PAX8 inh HTS – inhibitors of PAX8-driven TPO luciferase reporter, primary screen, RMG-I cells, single concentration. SteadyGlo, 24 h. inhibition, % at 12.6 µM. 1.2% of 360,000 active. AID 652154, 2013;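 active = mean replicate inhibition at least 60% with every replicate also reaching 60%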;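 note: luciferase light reporting Pax8 driven TPO promoter activity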
Of the large screens only hits and unclear results are named; the others gave an inactive call; ! = not active in a repeat. Hits are enriched below; roughly 1.8% of the tested compounds scored in any of these assays.

O=C(O)CC(NC(=O)C1c2ccccc2Oc2ccccc21)c1ccc(Cl)cc1 (configuration not stated)	none (no result: CFTR F508del cor)
O=C(C1CCCCC1)N1CC(=O)N2[C@@H](CO)[C@H](c3ccc(C#Cc4cccc(F)c4)cc3)[C@@H]2C1	CFTR F508del cor 9.6 (no result: EWS-Fli block, PAX8 inh HTS)
O=S(=O)(c1cccc(-c2cn3ccccc3n2)c1)N1CCCCC1	none
COc1ccc(C(=O)Nc2ccc(NC(=O)c3cccc(F)c3)cn2)cc1	CFTR F508del cor 13.3
CCN1C(=O)[C@H]2[C@@H](c3ccc(-c4ccc(Cl)c(Cl)c4)c(OC)c3)N[C@@](C)(C(=O)OC)[C@H]2C1=O	none
O=C(Nc1cc(F)ccc1F)N[C@@H]1CC[C@@H](CC(=O)N2CCc3ccccc3C2)O[C@H]1CO	none
COc1cc(-c2ccc3oc(-c4ccsc4)cc(=O)c3c2)cc(OC)c1OC	LGR2 inh 64
S=C1Cc2ccccc2N1	EWS-Fli block 65.5, PAX8 inh HTS 105.6
COc1ccc(NC(=O)Nc2ccc3c(c2)C(=O)N([C@H](C)CO)C[C@@H](C)[C@H](CN(C)Cc2ccc(C(F)(F)F)cc2)OCCCC[C@H](C)O3)cc1	EWS-Fli block 60.7, CFTR F508del cor 14.2, PAX8 inh HTS 80.7
C[C@H]1CN([C@@H](C)CO)C(=O)Cc2cc(NC(=O)Nc3cccc4ccccc34)ccc2O[C@H]1CN(C)Cc1ccc(Oc2ccccc2)cc1	none
COc1ccc(/C=N/NC(=O)c2[nH]c3ccc(Br)cc3c2-c2ccccc2)c(C(=O)O)c1OC	none
c1ccc2c(c1)CCCC2C1=NCCN1 (configuration not stated)	none (no result: LGR2 inh)
Cc1ccccc1-c1ccc2c(c1)O[C@@H](CN(C)Cc1ccncc1)[C@H](C)CN([C@H](C)CO)S2(=O)=O	EWS-Fli block 66 (no result: PAX8 inh HTS)
Fc1ccc(-c2ccc(C3[C@@H]4CN(Cc5ccccc5)C[C@H]3N4)cc2)cc1 (some centres not stated)	PAX8 inh HTS 74.1!
Nc1nc(CCl)nc(N(c2ccccc2)c2ccccc2)n1	PAX8 inh HTS 99
O=[N+]([O-])c1c(Nc2cccc(O)c2)cc(Cl)c2nonc12	EWS-Fli block 59.4, PAX8 inh HTS 111.7
COC(=O)C1=C(C)N(Cc2ccc(C(F)(F)F)cc2)C(=NCc2ccc(C(F)(F)F)cc2)NC1c1cccc(F)c1 (configuration not stated)	EWS-Fli block 56.5
Cc1noc2ncnc(Sc3ccc(Br)cc3)c12	LGR2 inh 76.0
Clc1ccc2nc(-c3ccc4c(c3)OCO4)cn2c1	LGR2 inh 85.8
CN(C)c1ccc(/C=C(\C#N)C(=O)c2ccccc2)cc1	none
CCOc1ccccc1N(CC(=O)Nc1ccc(S(=O)(=O)N2CCOCC2)cc1)S(=O)(=O)c1ccc(Cl)cc1	PAX8 inh HTS 62
CN(C(=O)COC(=O)/C=C/c1ccc2ccccc2n1)c1c(N)n(Cc2ccccc2)c(=O)[nH]c1=O	PAX8 inh HTS 86.1
CCC(=O)N(C)C[C@@H]1Oc2cc(C#CC3(O)CCCC3)ccc2S(=O)(=O)N([C@@H](C)CO)C[C@@H]1C	none (no result: PAX8 inh HTS)
CNc1cncc(-c2ccc(O)cc2)n1	none
COc1cc(C(c2sc3nc(C)nn3c2O)N2CCOCC2)cc(OC)c1OC (configuration not stated)	none
C[C@@H]1CN([C@@H](C)CO)C(=O)c2cc(NS(=O)(=O)c3ccc(Cl)cc3)ccc2O[C@@H](C)CCCCO[C@H]1CN(C)C	PAX8 inh HTS 80.1
COc1ccc2oc(C(=O)N3CCN(C(c4ccccc4)c4ccccc4)CC3)c(C)c2c1	none
COc1ccc(C(NC(=O)C2CCN(CCOc3ccc(F)cc3)CC2)c2cccs2)cc1 (configuration not stated)	none
CS(=O)(=O)c1ccc(-c2cn3cc(C(=O)O)ccc3n2)cc1	LGR2 inh 77
O=C(C1CC(=O)N(c2ccc(Cl)cc2)C1)N1CCOCC1 (configuration not stated)	none
CC1CN(C(=O)/C=C/c2ccc([N+](=O)[O-])s2)CC(C)O1 (configuration not stated)	none
Cc1ccc(C(=O)CSc2nnc(-c3ccncc3)n2C)cc1	none
Fc1ccc(-c2ccc(C3[C@@H]4CN(Cc5cccc(F)c5)C[C@H]3N4)cc2)cc1 (some centres not stated)	none
COc1ccc(C)cc1Nc1c2c(nc3ccccc13)CCC2	EWS-Fli block 53.4, CFTR F508del cor 13.5
C[C@@H]1CCCCO[C@@H](CN(C)Cc2ccc(C(F)(F)F)cc2)[C@@H](C)CN([C@@H](C)CO)C(=O)c2cc(NC(=O)CCC(F)(F)F)ccc2O1	PAX8 inh HTS 72

Assay outcomes from PubChem BioAssay.
